Parasite growth data for 38 compounds are collected here from the supplement of paper PMC4894684.

The test system of this experiment is Toxoplasma gondii RH (in HFF). Description: parasite growth relative to the screen mean (all compounds = 100%); higher = less inhibition of parasite growth. Particulars: 5 µM; 72 h; oxygen 21 %. In outline:
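Confluent human foreskin fibroblasts in 96-well plates received library compounds by pin transfer at 5 µM final, taken from 10 mM DMSO stocks. Within 2 h the cells were infected with RH β-Gal–GFP Toxoplasma at MOI 1:5 and cultured 72 h at 21% O2. A CPRG β-Gal assay read against in-plate standard curves gave parasite number, and growth is stated relative to the screen mean, where all compounds = 100%, averaged across two screens.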

SMILES strings stand for the structures. Counter-ions that a name gives are not always drawn. ± gives the standard deviation of the averaged measurements.

Compound `Cc1nnc2ccc(-c3cccc(C(F)(F)F)c3)nn12` displayed a parasite growth of 126 ± 14%.

For `Cc1ncc(CN2CC=C(c3ccccc3)CC2)c(N)n1`, the parasite growth came to 135 ± 13%. The value for `S=C=Nc1cccc(C2(N3CCCCC3)CCCCC2)c1` [Metaphit] was 51.3 ± 6%; that for `COc1cc(N)c(Cl)cc1C(=O)NC1CN2CCC1CC2` (stereo not drawn) [Zacopride hydrochloride] was 142 ± 12%; that for `CC12NC(Cc3ccccc31)c1ccccc12` (single isomer, unassigned; (+)) [(+)-MK 801 maleate] was 123 ± 15%.

Consider `Cc1onc(O)c1CC(N)C(=O)O` (racemic), for which the parasite growth amounted to 107 ± 41%. The value for `NCC(CS(=O)(=O)O)c1ccc(Cl)cc1` (stereo not drawn) [Saclofen] was 114 ± 24%; that for `O=C1Nc2ccccc2C2(CCN(CCc3ccc(C(F)(F)F)cc3)CC2)O1` was 99.9 ± 20%; that for `Cn1c2c(c3ccccc31)CCNCC2` was 118 ± 15%. On to `O=c1ccc2[nH]cc(C3=CCNCC3)c2[nH]1`, for which the parasite growth amounted to 65.2 ± 3.1%. The value for `C(=C\c1ccccc1)/CN1CCN(CCOC(c2ccccc2)c2ccccc2)CC1` was 16.2 ± 8.1%; that for `NC(C(=O)O)c1nn[nH]n1` (racemic) [(RS)-(Tetrazol-5-yl)glycine] was 146 ± 30%; that for `CN(C)CCN(C)CCc1ccc(Cl)c(Cl)c1` [BD 1047 dihydrobromide] was 89.4 ± 30%.

On to `O=C(O)CCC(CP(=O)(O)O)C(=O)O` (stereo not drawn) [PMPA (NAALADase inhibitor)], for which the parasite growth came out at 126 ± 9.3%. The value for `CN(C(=O)Cc1ccccc1)C(CN1CCCC1)c1ccccc1` (stereo not drawn) [N-MPPP Hydrochloride] was 112.4 ± 0.63%; that for `O=C1NCN(c2ccccc2)C12CCN(CC1COc3ccccc3O1)CC2` (stereo not drawn) [Spiroxatrine] was 140.8 ± 0.7%. `COc1ccc(CCN2CCC(Nc3nc4ccccc4n3Cc3ccc(F)cc3)CC2)cc1` [Astemizole] returned a parasite growth of less than 0%. Consider `C[N+]1(C)CCc2cc3c(cc2C1C1OC(=O)c2c1ccc1c2OCO1)OCO3` (single isomer, unassigned; (-)) [(-)-Bicuculline methobromide], for which the parasite growth stood at 131 ± 20%. Take `O=c1cccc2n1C[C@@H]1CNC[C@H]2C1` [(-)-Cytisine]: the parasite growth was determined as 128 ± 26%. With `CC[N+](CC)(CCCNC1=CC(=O)C(NCCC[N+](CC)(CC)Cc2ccccc2)=CC1=O)Cc1ccccc1` [Benzoquinonium dibromide] the figure was 129 ± 29%; with `c1ccc2c(c1)OCC(C1=NCCN1)O2` (stereo not drawn) [Idazoxan hydrochloride], 111 ± 8.1%. The value for `FC(F)(F)c1cccc(C2=CCN(CCc3ccc4ccccc4c3)CC2)c1` [Xaliproden hydrochloride] was 159.2 ± 1.1%; that for `C[C@H](N)Cc1cnc[nH]1` [(S)-(+)-a-Methylhistamine dihydrobromide] was 113 ± 11%; that for `CC(C)(c1ccc(OCC2CO2)cc1)c1ccc(OCC2CO2)cc1` (stereo not drawn) was 157 ± 30%. The value for `COc1ccc(C[C@H]2NC[C@H](O)[C@H]2OC(C)=O)cc1` [Anisomycin] was less than 0%; that for `O=C1/C(=C/c2ccccc2)C[C@@]2(O)[C@H]3Cc4ccc(O)c5c4[C@@]2(CCN3CC2CC2)[C@H]1O5` [BNTX maleate] was less than 0%.

Compound `COc1ccc(CNC(=O)/C=C/c2ccc3[nH]cc(CCN(C)C)c3c2)cc1` had a parasite growth of 98.3 ± 31%. With `CCC[C@@H]1CC2=CC(=O)CC[C@]2(C)[C@H]2CC[C@@]3(C)[C@@H](CC[C@@]3(O)CCC(=O)O)[C@H]12` the figure was 75.2 ± 19%. With `Cc1cc(SCc2sc(-c3ccc(C(F)(F)F)c(F)c3)nc2C)ccc1OCC(=O)O` the figure was 79.2 ± 4.8%.

Consider `CCC(Oc1ccc(Cl)cc1)C(=O)OC1C[C@H]2CC[C@@H](C1)N2C` (stereo partly drawn) [SM-21 maleate], for which the parasite growth worked out at 95.2 ± 2.9%. The value for `C=CCN1C[C@H](C)N([C@H](c2ccc(C(=O)N(CC)CC)cc2)c2cccc(OC)c2)C[C@H]1C` was 42.5 ± 3.7%; that for `CC[C@@]1(O)C(=O)OCc2c1cc1n(c2=O)Cc2cc3ccccc3nc2-1` [Camptothecin] was 181 ± 36%.

`Clc1ccc(N2CCN(Cc3c[nH]c4ncccc34)CC2)cc1` [L-745,870 trihydrochloride] returned a parasite growth of 72.9 ± 7.7%. With `CCN1C[C@]2(COC(=O)c3ccccc3N3C(=O)C[C@H](C)C3=O)CC[C@H](OC)[C@@]34[C@@H]5C[C@H]6[C@H](OC)[C@@H]5[C@](O)(C[C@@H]6OC)[C@](O)([C@@H](OC)[C@H]23)[C@@H]14` [Methyllycaconitine citrate] the figure was 83.1 ± 5.7%.

In the case of `CCCN(CCC)[C@@H]1CCc2c(OC)cccc2[C@@H]1C` [(+)-UH 232 maleate], the parasite growth was 115 ± 20%.

Regarding `CNCCc1cnc[nH]1` [N α-Methylhistamine dihydrochloride], the parasite growth is 102 ± 1.5%.

Take `CN(C(=O)Cc1ccc(Cl)c(Cl)c1)[C@H](CN1CCCC1)c1ccccc1` [ICI-199,441 hydrochloride]: the parasite growth came out at 49.6 ± 10%. With `C[N+]1(C)CCc2cc3c(cc2[C@H]1[C@@H]1OC(=O)c2c1ccc1c2OCO1)OCO3` [(-)-Bicuculline methochloride] the figure was 120 ± 37%.
